# Tests used:
# Assay in all cases: yeast three-hybrid, YBZ-1, SC-Leu-His + 0.5 mM 3-AT, 4 days
# Settings in all cases: tags: N-Gal4 AD-HA kept; label: inside an RPR1-promoter hybrid RNA with tandem MS2 sites; ssRNA
# [1] = target: PUM1 PUF domain R8-RKK (Homo sapiens, UniProt Q14671 828-1176, N1122R;Y1123K;Q1126K)
# Summary of the method: (§1)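 Each repeat of the Pumilio-1 PUF domain was randomized at its three base-contacting residues, and these libraries were co-expressed from a centromeric plasmid with matching RNA elements in strain YBZ-1. After four days on SC-Leu (input) or SC-Leu-His + 0.5 mM 3-AT (selection), the repeat regions were PCR-amplified and Illumina-sequenced. The interaction score compares variant frequency between input and selection as a log change, computed in log2 with a pseudocount of 1 for absent variants.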
# [2] = target: PUM1 PUF domain R8-LYK (Homo sapiens, UniProt Q14671 828-1176, N1122L;Q1126K)
# Summary of the method: as §1
# [3] = target: PUM1 PUF domain R5-GWS (Homo sapiens, UniProt Q14671 828-1176, C1007G;R1008W;Q1011S)
# Summary of the method: as §1
# [4] = target: T1, PUM1 PUF domain R6-VFS (Homo sapiens, UniProt Q14671 828-1176, N1043V;Y1044F;Q1047S)
# T1 sequence: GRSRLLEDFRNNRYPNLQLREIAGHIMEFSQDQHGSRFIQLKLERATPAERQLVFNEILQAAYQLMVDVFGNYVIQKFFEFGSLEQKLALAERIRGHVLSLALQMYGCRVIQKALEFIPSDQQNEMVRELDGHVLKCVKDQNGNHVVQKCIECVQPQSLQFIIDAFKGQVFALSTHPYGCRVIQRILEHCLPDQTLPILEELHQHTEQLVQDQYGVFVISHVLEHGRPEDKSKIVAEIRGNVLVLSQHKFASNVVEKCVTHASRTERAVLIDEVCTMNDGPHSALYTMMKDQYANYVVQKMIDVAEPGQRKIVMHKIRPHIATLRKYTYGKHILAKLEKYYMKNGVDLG
# Summary of the method: as §1
# [5] = target: PUM1 PUF domain R3-FSS (Homo sapiens, UniProt Q14671 828-1176, C935F;R936S;Q939S)
# Summary of the method: as §1
# [6] = target: PUM1 PUF domain R7-TVA (Homo sapiens, UniProt Q14671 828-1176, S1079T;N1080V;E1083A)
# Summary of the method: as §1
# [7] = target: PUM1 PUF domain R3-MWG (Homo sapiens, UniProt Q14671 828-1176, C935M;R936W;Q939G)
# Summary of the method: as §1
# [8] = target: PUM1 PUF domain R2-CFP (Homo sapiens, UniProt Q14671 828-1176, N899C;Y900F;Q903P)
# Summary of the method: as §1
# [9] = target: PUM1 PUF domain R5-KGL (Homo sapiens, UniProt Q14671 828-1176, C1007K;R1008G;Q1011L)
# Summary of the method: as §1
# [10] = target: PUM1 PUF domain R1-RGI (Homo sapiens, UniProt Q14671 828-1176, S863R;R864G;Q867I)
# Summary of the method: as §1
sequence,measurement,setting,value
GGCUAGAACUAGUGGAUCCCCCGGCGCCCGGCGGCUCGAGCCCGGGUAAGCGUAAAUAGUCUGCAUGCCGCCGGGCGCCAUGCCUGCAGGUCGACUCUAGAAAACAUG,binding signal,[1],4.27 log2 enrichment (interaction score)
same,binding signal,[2],5.14 log2 enrichment (interaction score)
GGCUAGAACUAGUGGAUCCCCCGGCGCCCGGCGGCUCGAGCCCGGGUAAGUGUAAAUAGUCUGCAUGCCGCCGGGCGCCAUGCCUGCAGGUCGACUCUAGAAAACAUG,binding signal,[1],4.25 log2 enrichment (interaction score)
same,binding signal,[3],4.65 log2 enrichment (interaction score)
same,binding signal,[4],2.71 log2 enrichment (interaction score)
same,binding signal,[2],5.28 log2 enrichment (interaction score)
GGCUAGAACUAGUGGAUCCCCCGGCGCCCGGCGGCUCGAGCCCGGGUAAGUGUAAGUAGUCUGCAUGCCGCCGGGCGCCAUGCCUGCAGGUCGACUCUAGAAAACAUG,binding signal,[5],2.46 log2 enrichment (interaction score)
GGCUAGAACUAGUGGAUCCCCCGGCGCCCGGCGGCUCGAGCCCGGGUAAGUUUAAAUAGUCUGCAUGCCGCCGGGCGCCAUGCCUGCAGGUCGACUCUAGAAAACAUG,binding signal,[6],3.46 log2 enrichment (interaction score)
GGCUAGAACUAGUGGAUCCCCCGGCGCCCGGCGGCUCGAGCCCGGGUAAGUGUAAUUAGUCUGCAUGCCGCCGGGCGCCAUGCCUGCAGGUCGACUCUAGAAAACAUG,binding signal,[7],3.86 log2 enrichment (interaction score)
GGCUAGAACUAGUGGAUCCCCCGGCGCCCGGCGGCUCGAGCCCGGGUAAGUGUAAAAAGUCUGCAUGCCGCCGGGCGCCAUGCCUGCAGGUCGACUCUAGAAAACAUG,binding signal,[8],10.2 log2 enrichment (interaction score)
GGCUAGAACUAGUGGAUCCCCCGGCGCCCGGCGGCUCGAGCCCGGGUAAGUGUCAAUAGUCUGCAUGCCGCCGGGCGCCAUGCCUGCAGGUCGACUCUAGAAAACAUG,binding signal,[9],3.86 log2 enrichment (interaction score)
GGCUAGAACUAGUGGAUCCCCCGGCGCCCGGCGGCUCGAGCCCGGGUAAGUGUAAAUCGUCUGCAUGCCGCCGGGCGCCAUGCCUGCAGGUCGACUCUAGAAAACAUG,binding signal,[10],2.06 log2 enrichment (interaction score)
GGCUAGAACUAGUGGAUCCCCCGGCGCCCGGCGGCUCGAGCCCGGGUAAGUGUAAAUUGUCUGCAUGCCGCCGGGCGCCAUGCCUGCAGGUCGACUCUAGAAAACAUG,binding signal,[10],1.53 log2 enrichment (interaction score)
